High-throughput results deposited in PubChem by National Center for Advancing Translational Sciences (NCATS).
LmPK inh: qHTS Assay for Inhibitors of Leishmania Mexicana Pyruvate Kinase (LmPK). purified LmPK, Kinase-Glo ATP luminescence, 1 h. AID 1721, 2009. 290,000 compounds, 0.37% hits. Potency, µM (titrated, usually from 57.5 µM), inactives show at the highest dose activity change, negative = inhibition, actives largely listed as inhibitors; note: potency is the fitted concentration of half-maximal effect
Target sequence (Q27686 whole entry, looked up): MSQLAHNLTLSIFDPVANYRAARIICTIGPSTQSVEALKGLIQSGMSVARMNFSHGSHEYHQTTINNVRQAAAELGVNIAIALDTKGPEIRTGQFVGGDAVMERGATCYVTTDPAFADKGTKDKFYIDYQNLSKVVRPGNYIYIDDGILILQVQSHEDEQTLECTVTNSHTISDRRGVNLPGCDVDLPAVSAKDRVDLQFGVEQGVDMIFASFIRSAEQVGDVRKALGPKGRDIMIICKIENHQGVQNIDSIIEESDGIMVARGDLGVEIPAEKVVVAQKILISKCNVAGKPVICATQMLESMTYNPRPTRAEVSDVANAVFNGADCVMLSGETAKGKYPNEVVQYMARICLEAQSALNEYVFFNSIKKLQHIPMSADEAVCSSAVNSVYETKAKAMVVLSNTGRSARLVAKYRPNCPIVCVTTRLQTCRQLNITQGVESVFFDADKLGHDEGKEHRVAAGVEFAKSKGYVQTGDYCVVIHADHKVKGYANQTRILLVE
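Kinase-Glo luminescence read after 1 h RT reaction of 0.1 nM LmPK with 0.5 mM PEP and 0.1 mM ADP. Activity scaled between uninhibited and enzyme-free controls.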
Tb PYK inh: qHTS of Trypanosoma Brucei Inhibitors; pyruvate kinase (Trypanosoma brucei), Q57TT1; TbPYK enzyme, Kinase-Glo Plus ATP luminescence, 45 min; Potency, µM (highest dose often 76.8 µM), inactives show top-dose activity, negative = inhibition, hits mostly inhibitors; 410,000 compounds, 0.12% hits; note: potency is the fitted concentration of half-maximal effect; nearly all actives have a fitted effect of over 50% in size
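T. brucei PYK with substrate was exposed to pin-transferred compounds across a concentration series, then started with 130 uM ADP (final). After 45 min at room temperature, Kinase-Glo Plus luminescence was read, normalized and curve-fitted.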
VACV mCherry inh: qHTS for Stage-Specific Inhibitors of Vaccinia Orthopoxvirus: mCherry Reporter Primary qHTS. AID 720579, 2013. Vaccinia virus mCherry reporter infection, fluorescence. Potency, µM (doses to about 36.5 µM), inactives show at the highest dose activity change, negative = inhibition, most hits filed as inhibitors. 310,000 compounds, 0.63% hits; calls by dose curve; tested in A549 cells; note: potency is the fitted concentration of half-maximal effect; nearly all actives have a fitted effect of over 35% in size
HCMV inh: qHTS Assay for inhibitors of the human cytomegalovirus (HCMV) | AID 1259415, 2018 | HFF cells, HCMV-luciferase reporter, 72 h; active compounds read low | activity change, negative = inhibition, % at 57.5 µM | 410,000 compounds, 4.5% hits; in the data active = activity change below about -60%; inconclusive = no clear call, values can overlap the other calls; inactive = above about -39%
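Cell-based, HFFs, 1000 cells/well, 16 h 37C; cpds in DMSO + HCMV-luc, MOI 1 PFU/cell; 72 h 37C; OneGlo luminescence after 5 min RT; norm. to buffer vs Salinomycin 10uM.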
VACV Venus inh: qHTS for Stage-Specific Inhibitors of Vaccinia Orthopoxvirus: Venus Reporter Primary qHTS; 330,000 compounds, 0.46% hits; Vaccinia virus Venus reporter expression, fluorescence; Potency, µM (top dose mostly 36.5 µM), for the others: top-dose activity change, negative = inhibition, hits mostly inhibitors; calls by dose curve; tested in A549 cells; note: potency is the fitted concentration of half-maximal effect; nearly all actives have a fitted effect of over 30% in size
Active calls of the source: *; i = inactive; ? = inconclusive; · = not tested or not shown; ! = not active in a repeat; [ ] = another dose, or the depositor's remark. Shown are actives, neighbours in structure and some others; about 5% of the full set was active somewhere. Unless noted, calls come from the whole dose curve; as a rule, active = well fitted curve in the direction sought with a large enough effect; inconclusive = small, poorly fitted or top-dose-only effect, or another doubt; inactive = no such curve, though single readings can be large; an effect the other way counts as inactive or inconclusive. % is set by controls: 0 for no effect and ±100 for the full control effect.

SMILES | LmPK inh | Tb PYK inh | VACV mCherry inh | HCMV inh | VACV Venus inh
CN1CCN(c2sc(S(C)(=O)=O)nc2S(=O)(=O)c2ccc(Cl)cc2)CC1 | -2% | 2% | -13%[7.34 µM] | -80* | -5%[7.34 µM]
CCSc1nnc(C)n1-c1ccc(C(=O)O)cc1 | 1% | -20% | · | ? | 1%
Nc1c(C(=O)Nc2ccc(F)cc2)sc2nc(-c3ccco3)ccc12 | 0% | 3% | -13% | -14 | -16%
O=C(NCCc1ccccc1)c1ccc2c(c1)OCO2 | -16% | -20% | -10% | -79* | -13%
ON=C(CCc1ccccc1)CCc1ccccc1 | · | -3% | -20% | -75* | -19%
CC(=O)OC(C)(C)/C=C/C(=O)C(C)(O)C1C(O)CC2(C)C3CC=C4C(CC(O)C(=O)C4(C)C)C3(C)C(=O)CC12C (stereo not given) | · | -8% | ? | -98* | 40µM*
COc1ccccc1C(=O)NCCC(=O)NC1CCCCCC1 | · | -6% | i | -28 | -7%
CCCN1CNc2c(c(=O)[nH]c(=S)n2CCc2c(C)cccc2C)C1 | · | · | -13% | · | -6%
CCOC(=O)N1CCN(C(=O)CSCC(=O)Nc2nc(-c3ccc4c(c3)OCO4)cs2)CC1 | 6% | 6% | · | · | ·
C#CCN(C[C@@H]1[C@@H](OC(=O)NC2CC2)[C@@H](OC(=O)NC2CC2)CN(C(=O)OC(C)C)N1C(=O)OC(C)C)S(=O)(=O)c1ccc(C)cc1 | · | -4% | -9% | 2 | -25%
N#Cc1ccc(OCC(O)CN2CCN(c3ncc(C(F)(F)F)cc3Cl)CC2)cc1 (stereo not given) | -6% | 0% | ? | -72* | -8%
O=C(C#Cc1ccccc1)c1ccco1 | -4% | 4% | 10µM* | -99* | 13µM*
Fc1ccc(C2c3[nH]c4ccccc4c3CCN2Cc2cccn2-c2ncccn2)cc1 (stereo not given) | 0% | 6% | 4.5µM* | -91* | 24%
O=C(Nc1ccccc1C(F)(F)F)c1cc(-c2ccc3c(c2)OCCO3)on1 | · | 1% | -11% | 70 | 1%
CCc1ccccc1NC(=O)CSc1ncc(S(=O)(=O)c2ccc(C(C)C)cc2)c(N)n1 | · | 1% | 2% | -29 | -9%
C[C@@H]1O[C@@H](O[C@H]2C[C@@H](O)[C@]3(CO)[C@H]4[C@H](O)C[C@]5(C)[C@@H](C6COC(=O)C6)CC[C@]5(O)[C@@H]4CC[C@]3(O)C2)[C@H](O)[C@H](O)[C@H]1O (stereo not given in full) | 10% | 5% | 1.1µM* | -97* | 1.1µM*
CC(=O)N1CCc2cc(CNS(=O)(=O)c3ccccc3C(F)(F)F)ccc21 | · | -5% | -12% | -93* | -18%
CCOC(=O)c1c(C)n(-c2ccc(C)cc2)c2c(C(C(C)=O)C(=O)O)c(Br)c(O)c(O)c12 (stereo not given) | -29% | -25% | · | ? | ?
C=CCn1c(NCCc2ccccc2)nc2c1c(=O)n(C)c(=O)n2C | -1% | 0% | ? | -82* | ?
Cc1cnc(CNC(=O)c2csc(COCCO)n2)cn1 | · | -2% | 50% | -15 | -3%
CC(=O)Nc1sc2c(c1C(c1ccccc1)N1CCOCC1)CCCC2 (stereo not given) | 0% | -7% | -20% | -28 | -17%
Cc1cccc(Cc2ccc3ncc(-c4cccc(C(N)=O)c4)n3n2)c1 | · | · | · | -72* | ·
O=C1Cc2c([nH]c3ccc([N+](=O)[O-])cc23)-c2ccccc2N1 | · | -2% | 1.3µM* | -98* | ?
COc1ccc(/C=C2/SC(=S)N(CCCC(=O)Nc3cccc(O)c3)C2=O)cc1 | 5% | 0% | ? | -97* | 10%
CCOc1cc(C(=O)Nc2cc(C)ccn2)cc(OCC)c1OCC | 4% | 2% | · | -95* | ·
SMILES | LmPK inh | Tb PYK inh | VACV mCherry inh | HCMV inh | VACV Venus inh
COc1ccc2nc(Nc3ccccc3OC)sc2c1 | 18µM* | 2% | ? | 34 | -21%
CN(C)C(=O)CCc1ccc2c3c([nH]c2c1)[C@]1(CCC2CCCC2)[C@@H](C(=O)N2CCOCC2)C[C@H](CC(=O)NCC24CC5CC(CC(C5)C2)C4)C(=O)N1CC3 | · | 1% | ? | -14 | ?
COC(=O)Cn1ccc2cc(S(=O)(=O)N3CCCCC3)ccc21 | -4% | 2% | 2%[7.34 µM] | -38 | -4%[7.34 µM]
Cc1ccccc1Nc1c(-c2ccncc2)nc2ccc(Cl)cn12 | 5% | 3% | ? | -61*! | ?
COc1ccc(CCNC(=O)CSC2=NS(=O)(=O)c3cc(Cl)ccc3N2)cc1OC | · | 2% | -28% | 7 | -9%
Cc1ccc(C)c(CSCc2nc3ccccc3[nH]2)c1 | 2% | -13% | · | -73* | ·
O=c1[nH]c(=O)n(Cc2ccccc2)c2nc(-c3ccc(Oc4ccc(F)cc4)c([N+](=O)[O-])c3)n(CCO)c12 | 3% | 12% | -21% | -64* | 10µM*
